Reference: the supplement of paper PMC11417369
± gives the standard deviation of the averaged measurements. The full ranking holds about 25,000 sequences; the median of “ln(normalized median fluorescence intensity)” is about 8.9, and the highest 2% start at about 10. For the sample, the highest values were picked, then their nearest neighbours and some sequences at random.

Test system: PfAP2-LT AP2 domain (GST-tagged)
Assay: gcPBM binding intensity (ln(normalized median fluorescence intensity)); higher = stronger DNA binding
Outline: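 DNA-binding domains from P. falciparum, fused to GST and produced in E. coli, were put on an Agilent 4 × 180k double-stranded probe array for 1 h in 1× PBS holding 1% milk, 0.2 mg/ml BSA, 0.5% salmon testes DNA and 0.03% Triton X-100. Probes were primer-extended, 36 bp long and drawn from intergenic genomic regions, with negative controls included. After Alexa488 anti-GST antibody detection and a 488 nm scan, binding intensity was set as the highest Masliner-normalised natural-log median intensity across replicate spots of either probe orientation.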

Sequence | gcPBM binding intensity (ln)
AAAAAATATATATTAACACACACACTAATAAAAAAA [CACACA_site8366] | 9.56 ± 0.17
TATTAATTATATTTATGTACATAATCATATTATTAT [XGTACX_site7938] | 8.94 ± 0.44
TATAAATAAAAACACACACACACATATATATATATA [CACACA_site2268] | 10.2
AACAAATTAATTCTAGTGCAGGACGTATTTGTGTAC [GTGCAC_site9907] | 8.88 ± 0.36
ACTATTAAAATGAATACACACAAATATAAAAATATA [CACACA_site4145] | 8.96 ± 0.5
TATATATGTTCAATATGTACATATATATAAGTGTAT [XGTACX_site5157] | 8.79 ± 0.41
CATATACACCAACACACACACACACCCACAAAAAAA [CACACA_site496] | 10.1 ± 0.27
TAGGAAAAGAAAAGCACACACATAAATAGATATATA [CACACA_site6382] | 9.43 ± 0.54
ATTATACACGCGCGCACACACAACAAAAAAAAAAAA [CACACA_site7630] | 9.43 ± 0.48
TATACATACCCACCCACACACAAAAAAAAAAAAAAA [CACACA_site4632] | 9.76 ± 0.3
ATAATAAATGATAGCACACATATGTACATAAATACA [CACACA_site4634] | 9.24 ± 0.31
TATATATATGGACACACACACATATATATATATTTT [CACACA_site5409] | 9.67 ± 0.23
TACGAAATCATATGTACACACACATATATATATATA [CACACA_site5216] | 9.8 ± 0.14
ATCAAGCACGGACACACACACACACCCAGACCCCCA [CACACA_site4360] | 10.19 ± 0.099
ATATATTTCAAAGGGGTGCAGGCATATTTAAGCAAA | 8.69 ± 0.49
AAAAAAAAAAAAAACACACACACACCCACATATACA [CACACA_site2663] | 10.2 ± 0.16
TTTTCTTCATAAATGCTGCACTGGTTTAAGCATGAT | 8.6 ± 0.46
TAAAAAAATTCATGCACACGAAATAAAAAGCACCTT [CACACA_site4667] | 9.21 ± 0.3
AATTAAAATACAAATGTATGCATGTCTCATATAGAA [TGCATGCA_site822] | 8.78 ± 0.43
AATACACGCAGACACACACACAAAAAAAAAAAAAAA [CACACA_site6384] | 9.53 ± 0.61
ATATATATATAAATATAAATATATATATATATATAT [CACACA_negctrl_site1685] | 9.02 ± 0.23
TAAAATAAAACAAACACACACACACCGACACAAAAA [CACACA_site5993] | 10.1 ± 0.035
AATGGGTAAACATACACACACACATATATATATATA [CACACA_site1991] | 10.2 ± 0.11

Sequence | gcPBM binding intensity (ln)
TATATATATATATATTGTACACATACATGTAGTTTT [XGTACX_site4848] | 9.48 ± 0.49
ACCTTTTGGATTATATGTACATATATATATATATAT [XGTACX_site2687] | 9.61 ± 0.26
AATGTACCCACACCCACACACAAACAAATATATATA [CACACA_site2751] | 9.74 ± 0.29
TGGAGATTTTTAAAGACACACAGGTAAGAATAATAA [CACACA_site1582] | 8.77 ± 0.47
AGTAGTCTGGAGAAATGTACACAGTATCTGGTAGCT [XGTACX_site4871] | 8.86 ± 0.44
ATATATAAAATTATATGTACATATATAATATATATA [XGTACX_site529] | 8.77 ± 0.39
TAATAAATAAATGACACACACACACCCAAAAAAAAA [CACACA_site2623] | 10.1 ± 0.41
TCCTTTTCTTAATTTAAAAAATATAAAAAAAACGAA [CACACA_negctrl_site1821] | 7.94 ± 0.34
TGAACTCACGAGCACACACACACATATATATATATA [CACACA_site8248] | 10.3 ± 0.25
AAATGGAAAAGGTGTACACAAAAAAAAGGGAAAAGC [CACACA_site5331] | 9.37 ± 0.5
TTTTCTATATAACAACGTACATTTATTATATTATAA [XGTACX_site6148] | 8.49 ± 0.45
TATATATATATATTATGTACTCATTTATTATCTTTT [XGTACX_site8051] | 9.04 ± 0.43
AAAAAAAAAAAAAACACACACATATCTATAATATAT [CACACA_site7481] | 9.35 ± 0.44
AGGCTATAATACCATACACACATTTATAAAATAACA [CACACA_site6990] | 9.07 ± 0.42
ATAAAAAAAGGACACACACACATATATTTATTTATA [CACACA_site7438] | 9.71 ± 0.19
CCTTTAAGCAAAAACACACACACATATATATATATA [CACACA_site348] | 9.945 ± 0.035
CAGACGCACGTATTTGCACACATTGCCACGTAATTA [CACACA_site3349] | 9.28 ± 0.37
TATATAAATAGACACACACACACATATAAATAAATA [CACACA_site7855] | 10 ± 0.34
AAAGGATATAGACACACACACACATATATATATATA [CACACA_site2200] | 10.3 ± 0.32
CACACGCACGAACACACACACATATAAATATAAATA [CACACA_site6299] | 9.71 ± 0.44
AAAAAAAAAAAAAACACACACACACGCAAATACATA [CACACA_site6474] | 10.3 ± 0.27
AGGAAAAAAGAAAAAACACACATAAATATATATATA [CACACA_site3085] | 9.11 ± 0.38
ACATATATATATAAATATATATATATATAAATATAT [CACACA_negctrl_site895] | 9.03 ± 0.28

Sequence | gcPBM binding intensity (ln)
AAAAAAACATGAAACACACACAAATATATATATATA [CACACA_site1884] | 9.53 ± 0.52
TTTTTGTAATATTATGATGTCATATATATATATATA [XGTACX_negctrl_site618] | 9.035 ± 0.078
TACCAAAAGAAACACACACACAAAATATATAAATAT [CACACA_site1869] | 9.88 ± 0.28
AATTAAATTATAAGCACACACATATATATATATATA [CACACA_site3351] | 9.81 ± 0.057
AAAACAATATACTGTAGTACTGATGATATATATATA [XGTACX_site7798] | 9.01 ± 0.38
AAAAAAAAAAAAGAAACACACACATATATATATATA [CACACA_site8525] | 9.94 ± 0.3
TACAAAATGGGGAACACACACATATATATATATATA [CACACA_site3844] | 10.2 ± 0.05
AAAAAAAAAAAAAACACACACACATAGACCTCCAAT [CACACA_site3563] | 10.2 ± 0.26
CACACGCACGAACACACACACACACGCACGCACATA [CACACA_site6305] | 10.4 ± 0.13
TAAAACATAAGAGACACACACACATATATATATATA [CACACA_site3643] | 10.1 ± 0.16
AAAAAAAAAAAACATACACACAAATAAATACATACA [CACACA_site6073] | 9.23 ± 0.36
AAAAAAAAAAAAAACACACACATACACCCAAAAATG [CACACA_site4223] | 9.66 ± 0.24
AAGAATACACCACGCACACACACTTGAGAAAAAATA [CACACA_site3828] | 9.96 ± 0.47
AAAGAAAAAAAAAACACACACACACGCATTCAATAT [CACACA_site6169] | 10.1 ± 0.13
CATATACATACACATACACACATACAGACATACACA [CACACA_site6919] | 9.63 ± 0.2
CGCACTAAAAAACACACACACACACCCATATATATA [CACACA_site4152] | 10.2 ± 0.29
CTAAATATATAAAAAAGTACAAAATAAATAATAATT [XGTACX_site2442] | 8.79 ± 0.46
CATACTCACCAACACACACACACACCCATATAGAAT [CACACA_site592] | 10.2 ± 0.28
AGTATTATATATATATGTACATAATATACATATATA [XGTACX_site8514] | 8.73 ± 0.36
AGTATACATATATATACACACACACCGATATATATA [CACACA_site8357] | 9.74 ± 0.23
CATATACACGAACACACACACACACGCACAAAAAAA [CACACA_site6376] | 10.1 ± 0.24
GTATTATAGTATAATACACACCCAAATATTAAAAAG [CACACA_site7404] | 9.02 ± 0.41
AAAAAAAAAAGACACACACACATATTTATTTATATA [CACACA_site6484] | 9.67 ± 0.4

Sequence | gcPBM binding intensity (ln)
TAGAATAATCCTTACACACACACACCCACGAATAAA [CACACA_site483] | 10.1 ± 0.2
ATTCTTTACTCATAAAATTATATTATATAAACTTTT [XGTACX_negctrl_site554] | 8.45 ± 0.52
ATACAAAAGGGGAATACACACACATATATATATATA [CACACA_site8694] | 10.12 ± 0.021
ATCAAGCACGAACACACACACACACGCACGCCCACA [CACACA_site6308] | 10.3 ± 0.3
AATAAACATATATACACACACAAAAAAAAAAACATA [CACACA_site424] | 9.59 ± 0.5
ATGAGTTACATGGGAAAAATATATATATATATATAT [CACACA_negctrl_site579] | 9.8 ± 0.23
AATGAAGACTTTTTTACACACTTCATATATTATATA [CACACA_site2034] | 8.9 ± 0.39
ACCATACATACATACACACACACACCCATATATATA [CACACA_site2917] | 10.2 ± 0.26
ATTATGCTACAAGGAGAACACACAATTGCCACTTTT [CACACA_site8673] | 9.1 ± 0.46
TGTAAATTTGGCATCACACATAAATAAACATATAAA [CACACA_site4497] | 8.77 ± 0.45
AAAAAAAAAAAAAAAACATGCAGTTAGTGGTTTTTT [TGCATGCA_site243] | 8.82 ± 0.4
AAATAAAAAAAATAAAAGCAATCATAATAAAAATCT [CACACA_negctrl_site161] | 8.79 ± 0.46
AAAAAAAAAAAAAAAACACACATACACGCACGCACA [CACACA_site7569] | 9.35 ± 0.23
AAGGATCACGCACAAACACACATATTTATATTTATA [CACACA_site6405] | 9.14 ± 0.45
GTAGACTGAAACCACACACACATATATATATATATT [CACACA_site605] | 9.8 ± 0.13
TATTTTTATTTTACATTATTTGTTTATAATTCTTAA [CACACA_negctrl_site1358] | 8.53 ± 0.57
ATTAAACATACATATACACACACACCCACCCACCCA [CACACA_site8057] | 10.22 ± 0.071
TATATATATAAATACACACACACACCGATATATATA [CACACA_site5408] | 9.97 ± 0.11
ATATAAATAACGTGTACACACATATGTATTTATATA [CACACA_site6520] | 9.12 ± 0.31
CATACACCCATACATACACACATACAGATATATATA [CACACA_site5123] | 9.29 ± 0.33
